Reference: PubChem BioAssay AID1486 (The Scripps Research Institute Molecular Screening Center, 2009)
The campaign covered roughly 220,000 compounds. About 2,400 (1.1%) were called active. This is one part of a sample in which actives are shown more often than they occur. Values without a mark were called inactive.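 The calls were made as follows: active = inhibition above a per-campaign cutoff, the mean inhibition of all tested compounds plus 3 SD (cut at about 27% in these data); inactive = the rest.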

Assay: parental Ba/F3 cell viability inhibition, counter-screen for JAK2V617F inhibitor project, murine pro-B, CellTiter-Glo luminescence (AID 1486);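 also: 0% = DMSO wells and 100% = JAK Inhibitor I control wells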
Conditions: CellTiter-Glo ATP luminescence, at 5.6 µM, active compounds read high
With `CCOC(=O)c1ccc(NC(=O)CSc2ncccn2)cc1` the inhibition was 0.67%.
In the case of `CC[n+]1c(C)n(-c2ccccc2)c2ccc(NC(C)=O)cc21`, the inhibition is reported as 57.7% (active).
In the case of `COc1ccc(NS(=O)(=O)c2ccc(NC(C)=O)cc2)cc1OC`, the inhibition is reported as 36.4% (active).
For `CN(C)c1cc[n+](Cc2ccccc2)cc1`, the inhibition was 66.3% (active).
In the case of `CCn1c(SCC(=O)Nc2sc(C)c(C)c2C#N)nnc1C1CC1`, the inhibition is reported as -1.4%.
`COc1cc(OC)cc(C(=O)NCC(=O)OCc2csc(-c3ccccc3)n2)c1` showed an inhibition of 10.9%.
In the case of `CCCCNc1nc2c(c(=O)n(C)c(=O)n2C)n1Cc1cccc(OC)c1`, the inhibition is reported as 48.4% (active).
With `COCC(C)n1c(C)cc(C(=O)COc2ccc(C)nc2[N+](=O)[O-])c1C` (stereo unspecified) the inhibition was 3.84%.
Molecule `CCN(CC)S(=O)(=O)c1ccc(OC(C)C)c(N)c1` has an inhibition of 5.49%.
For `Cc1nc2ccc(C(=O)O)cc2[nH]1`, the inhibition was -0.24%.
With `CN1/C(=C\C=C2\N=C(c3ccc(F)cc3)OC2=O)C(C)(C)c2ccccc21` the inhibition was 30.4% (active).
In the case of `CC1CCCN(S(=O)(=O)c2ccc(C(=O)Nc3nnc(-c4ccncc4)o3)cc2)C1` (stereo unspecified), the inhibition is reported as 6.63%.
With `Cc1noc(C)c1COc1cccc(C(=O)Nc2cccnc2)c1` the inhibition was 1%.
Molecule `CN1CCc2nc(SC(C(=O)O)c3ccccc3)c(C#N)c(-c3cccs3)c2C1` (stereo unspecified) has an inhibition of -0.18%.
`CCOc1ccc(-c2nc(N)ncc2-c2ccccc2OC)c(O)c1` showed an inhibition of -0.51%.
In the case of `CCOc1cccc(-c2nnc3sc(COc4ccc(OC)cc4)nn23)c1`, the inhibition is reported as 3.78%.
In the case of `CC1=C/C(=N\OS(=O)(=O)c2ccccc2)C=CC1=O`, the inhibition is reported as 32.1% (active).
For `CCN(CC)c1ccc(NC(=O)c2ccc(Cl)nc2)cc1`, the inhibition was 72.5% (active).
For `Cc1c(Cl)c([N+](=O)[O-])nn1CC(=O)NCC1CCCO1` (stereo unspecified), the inhibition was -0.44%.
For `CCc1ccc(NC(=O)N2CCN(c3ccccc3)CC2)cc1`, the inhibition was 1.4%.
With `Cc1cc(OCCN2CCCC2)cc(C(C)C)c1` the inhibition was 93.8% (active).
In the case of `C/C(=N\NC(=O)c1cccnc1)c1ccc(-n2ccnc2)cc1`, the inhibition is reported as -0.08%.
With `CCCCCCCCn1c2c(c(=N)c3c1CCC3)CCCC2` the inhibition was 88.4% (active).
`O=C(O)CCCC(=O)Nc1ccc(Oc2cccc(C(F)(F)F)c2)nc1` showed an inhibition of -1.72%.
In the case of `C=CCNc1scc(-c2ccccc2)[n+]1CC=C`, the inhibition is reported as 1.05%.
Molecule `COC(=O)COc1cccc2c(=O)n(CC(=O)NCCc3ccc(OC)c(OC)c3)ccc12` has an inhibition of -0.48%.
`CCc1ccc(-n2c(SCc3cc(=O)n4cc(Br)ccc4n3)nc3[nH]ncc3c2=O)cc1` showed an inhibition of 3.56%.
For `O=C(/C=C/c1ccc(OCc2c(F)cccc2Cl)cc1)N1CCOCC1`, the inhibition was 67.9% (active).
In the case of `Cc1cc(C)n(-c2nnc(C)n2NC(=O)c2cccc(Cl)c2)n1`, the inhibition is reported as -0.31%.
With `Cc1cc(C(=O)CSc2nc(N)cc(=O)[nH]2)c(C)n1Cc1ccco1` the inhibition was 33.8% (active).
For `O=C1CCCC(O)=C1C=NCCc1ccccc1`, the inhibition was 42.9% (active).
`Cc1csc(CN(C)C(=O)CC2C(=O)NCCN2CC(C)(C)C)n1` (stereo unspecified) showed an inhibition of 9.22%.
`CCOc1ccc(N2C(=O)CC(N(O)c3ccccc3)C2=O)cc1` (stereo unspecified) gave an inhibition of -1.11%.
`C=CCOC(=O)C1=C(C)NC(SCC(=O)OCC)=C(C#N)C1c1ccc(C)cc1` (stereo unspecified) gave an inhibition of 1.41%.
Work on `O=c1[nH]cnc2c1c(-c1ccccc1)cn2-c1ccc(F)cc1` yielded an inhibition of 5.71%.
In the case of `Cc1ccc(S(=O)(=O)N2CCCC2C(=O)OCc2nc3sc(C)c(C)c3c(=O)[nH]2)cc1` (stereo unspecified), the inhibition is reported as 3.55%.
In the case of `CNc1nnc(-c2ccco2)s1`, the inhibition is reported as -0.97%.
Work on `CC(=O)NCc1ccc(S(=O)(=O)NC2CCN(Cc3ccccc3)CC2)cc1` yielded an inhibition of -3.37%.
In the case of `O=C(CSc1nnc(-c2c[nH]c3ccccc23)n1-c1ccc(F)cc1)NCc1ccco1`, the inhibition is reported as 93.5% (active).
With `Cc1ccc(-c2c[n+](CC(=O)Nc3ccccc3)c3n2CCC3)cc1` the inhibition was 0.41%.
With `O=C(Cc1ccc2c(c1)CCCC2)Nc1ccccc1Cl` the inhibition was 6.44%.
`Cc1cc(Oc2ccccc2)nc(N2CCOCC2)n1` gave an inhibition of 2.47%.
For `Cc1cc(CNC(=O)c2cccc([N+](=O)[O-])c2)c2ccccc2n1`, the inhibition was -2.87%.
For `COc1ccc2[nH]c(C(=O)Nc3ccccc3Cl)cc2c1`, the inhibition was -2.76%.
With `COc1ccc(C2CC(=O)Nc3cc(C)c(C)cc32)c(OC)c1OC` (stereo unspecified) the inhibition was 3.54%.
With `C/C(=N/Nc1nc(-c2ccccc2)c(CC(=O)O)s1)c1ccccc1` the inhibition was 2.81%.
With `CCOC(=O)c1ccc(NC(=O)Cn2nnc(-c3ccc(C)cc3)n2)cc1` the inhibition was 1.76%.
In the case of `CCOC(=O)c1ccccc1NS(=O)(=O)c1ccc(OC)cc1`, the inhibition is reported as 5.36%.
`O=C(CSc1ccc(C(F)(F)F)cc1[N+](=O)[O-])NCCOc1ccccc1` gave an inhibition of 3.21%.
With `COc1ccc2nc(/N=C(\N)NC(=O)Nc3ccccc3)nc(C)c2c1` the inhibition was 31.6% (active).
Molecule `CC1CCCCN1S(=O)(=O)c1ccc(S(=O)(=O)N(CC(=O)Nc2ccccc2)Cc2cccs2)cc1` (stereo unspecified) has an inhibition of 1.87%.
In the case of `CCn1c(SCC(=O)Nc2ccc(C)cc2)nc2nc3c(cc2c1=O)CCCC3`, the inhibition is reported as 1.35%.
In the case of `CN(Cc1ccccc1)Cc1ccccc1F`, the inhibition is reported as 10.4%.
With `N#C/C(=C\c1ccc(N2CCOCC2)o1)C(=O)N1CCOCC1` the inhibition was 4.08%.
`Cc1cc(=O)[nH]c(SCC(=O)Nc2ccc(Br)cc2)n1` gave an inhibition of -7.26%.
Molecule `Cc1cc(C)c(C(N)=O)c(Cl)n1` has an inhibition of 1.66%.
With `Cc1cc(C)c2nc(-c3cccnc3)cc(C(=O)Nc3ccc(S(=O)(=O)Nc4onc(C)c4C)cc3)c2c1` the inhibition was 8.53%.
Molecule `CCCC(=O)Nc1nc2ccc(NC(=O)c3cccnc3)cc2s1` has an inhibition of 6.39%.
For `CN(CC(=O)Nc1cccc(F)c1)CC(=O)Nc1cccc([N+](=O)[O-])c1`, the inhibition was 3.37%.
Work on `Cc1cc(Nc2ccc(Cl)cc2)nc(N2CCOCC2)n1` yielded an inhibition of -1.08%.
Molecule `C=CCNC(=S)NNC(=O)c1cc(Cl)ccc1OC` has an inhibition of 2.83%.
For `O=C(Nc1cc(N2CCOCC2)ncn1)NC1(C(F)(F)F)Oc2ccc(Cl)cc2O1` (stereo unspecified), the inhibition was 42.3% (active).
Molecule `Cc1ccc2cc(/C=N/NC(=O)[C@@H]3CCCN3)c(Cl)nc2c1` has an inhibition of 0.27%.
Work on `Cc1ccc(Nc2c3c(nc4ccccc24)CCC3)cc1` yielded an inhibition of -1.93%.
`Cc1cc([N+](=O)[O-])ccc1NC(=O)c1ccc(NC(=O)C(C)C)cc1` gave an inhibition of 6.88%.
Molecule `O=C(N/N=C/c1c[nH]c2ccccc12)c1cc2ccccc2o1` has an inhibition of -2.26%.
`COc1ccc(Br)cc1CN(C)CC(=O)Nc1cc([N+](=O)[O-])ccc1OC` showed an inhibition of -2.62%.
`Cc1nn(-c2ccccc2)c(-n2cccc2)c1C(=O)O` showed an inhibition of 7.83%.
`COc1cc(/C=N\Nc2ccc([N+](=O)[O-])cn2)ccc1OCC(=O)O` gave an inhibition of 10.2%.
`CCOc1ccc(S(=O)(=O)Nc2ccc(S(=O)(=O)Nc3cc(OC)ccc3OC)cc2)cc1` showed an inhibition of 5.24%.
In the case of `CCc1cccc(CC)c1NC(=S)NCc1ccc2[nH]c(C)cc2c1`, the inhibition is reported as 8.67%.
`COC(=O)c1ccc(CN2CCN(CCCc3ccccc3)C(CCO)C2)cc1` (stereo unspecified) gave an inhibition of 4.68%.
In the case of `Cn1ccc(=Nc2ccc(NC(=O)c3ccc(N=c4ccn(C)c5ccc([N+](=O)[O-])cc45)cc3)cc2)cc1`, the inhibition is reported as 29.7% (active).
`CCOC(=O)c1[nH]c2c(c1-c1ccccc1)C(=O)CC(c1ccc(Cl)cc1)C2` (stereo unspecified) gave an inhibition of 8.29%.
In the case of `CC1(C)CC(N2CCN(C(c3ccccc3)c3ccccc3)CC2)=CC(=[N+]2CCCCC2)C1`, the inhibition is reported as 88.5% (active).
Molecule `Cc1ccc(-c2nc(SCC(=O)Nc3ccccc3OC(F)F)c3c(C)c(C(=O)O)sc3n2)cc1` has an inhibition of 1.45%.
Molecule `CN1CCN(C(=O)CCc2nc(-c3ccc(Cl)cc3)no2)CC1` has an inhibition of 5.12%.
For `O=C(NC(Nc1nc2ccc([N+](=O)[O-])cc2s1)(C(F)(F)F)C(F)(F)F)c1ccccc1`, the inhibition was 53.4% (active).
For `COc1ccc(NS(=O)(=O)c2ccc(Oc3c(C#N)cccc3C#N)cc2)cc1`, the inhibition was 42% (active).
Work on `Cc1ccc(/C=C/C(=O)O)cc1S(=O)(=O)N1CCC(Cc2ccccc2)CC1` yielded an inhibition of -3.54%.
`COc1ccc(C(=O)CN(C(=O)c2ccc(Cl)cc2)N2C(=O)c3ccccc3C2=O)cc1` showed an inhibition of -0.72%.
With `COc1ccc(C(=O)NN(C)c2nc(-c3ccccc3)cc(C)c2S(C)(=O)=O)cc1` the inhibition was 6.2%.
With `O=C(/C=C/Sc1ncn[nH]1)c1ccc(Cl)cc1` the inhibition was 59.2% (active).
With `C/C(CC(=O)NC(C)c1ccccc1)=N\NC(N)=S` (stereo unspecified) the inhibition was -3.5%.
In the case of `Cc1ccc(NC(=O)OCc2cncs2)cc1`, the inhibition is reported as 8.02%.
With `CN1/C(=C\C(=O)c2oc3ccccc3c2N)C(C)(C)c2ccccc21` the inhibition was 10.9%.
Molecule `CC(NC(=S)Nc1ccccc1)C(c1cccs1)N1CCOCC1` (stereo unspecified) has an inhibition of -4.02%.
Work on `Cn1ncc2c(NNC(=O)Cc3cccc4ccccc34)ncnc21` yielded an inhibition of 6.49%.
In the case of `Cc1ccc(NC(=O)Nc2ccccc2)c(Br)c1`, the inhibition is reported as 5.76%.
Work on `COc1ccc2nc(Nc3nc(-c4cc5ccccc5oc4=O)cs3)sc2c1` yielded an inhibition of 6.64%.
`COCCCNC(=O)/C=C/c1ccc(OCc2c(F)cccc2Cl)cc1` showed an inhibition of 2.28%.
Molecule `COc1ccc(NC(=S)Nc2ccccc2Cl)cn1` has an inhibition of 9.94%.
For `COc1ccc(C(=O)C[n+]2ccc(N)c(C)c2C)cc1`, the inhibition was 74.6% (active).
In the case of `Cc1nnc(CN(C)Cc2cn[nH]c2-c2ccc(-c3ccccc3)cc2)o1`, the inhibition is reported as 3.87%.
`CC(O)C(NS(=O)(=O)c1ccc(Cl)cc1)C(=O)OCc1cc([N+](=O)[O-])cc2c1OCOC2` (stereo unspecified) gave an inhibition of 4.65%.
For `O=C(c1cccnc1)N(c1cc2sc(=O)oc2c2ccccc12)S(=O)(=O)c1ccccc1`, the inhibition was 12.4%.
